# Source: PubChem BioAssay (EPA / NIEHS)
# Where “and” joins values, the source holds several entries; their conditions need not be identical. Equal entries are not always repeated. Calls of active or inactive are those of the source. How the source made its calls: active means hit-call score of the fitted dose curve at least 0.9, where 1 is the maximum; inactive means score below 0.9.
# How the values were obtained:
# [1] = BSK_hDFCGF_SRB: Viability Assessment in the BioMAP Diversity Plus: hDFCGF Assay (AID 2283061); settings: primary human foreskin fibroblasts;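 further: cells exposed to compound for 24 h before the read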
# Procedure, shortened: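 Human foreskin fibroblasts in 96-well plates were treated 24 h. Total protein was measured by 0.1% SRB staining after 10% TCA fixation, read at 560 nm. Data were fitted bidirectionally against DMSO.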
# [2] = read-out: TIMP metallopeptidase inhibitor 1 (TIMP1), TIMP1 (gene 7076); test: BSK_hDFCGF_TIMP1: BioMAP Diversity Plus: hDFCGF Assay for TIMP metallopeptidase inhibitor 1 (TIMP1) Biomarker Activity (AID 2283062); settings: primary human foreskin fibroblasts; actives raise or lower the signal
# Procedure, shortened: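 Human foreskin fibroblast primary cultures dosed for 24 h; secreted/surface TIMP-1 quantified by ELISA. Bidirectional curve fitting against DMSO baseline; cytotoxicity tracked in parallel cultures by SRB total-protein staining.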
# [3] = read-out: Monokine induced gamma interferon (MIG), CXCL9 (gene 4283); test: BSK_hDFCGF_MIG: BioMAP Diversity Plus: hDFCGF Assay for Monokine induced gamma interferon (MIG) Biomarker Activity (AID 2283063); settings: primary human foreskin fibroblasts; actives raise or lower the signal
# Procedure, shortened: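 MIG/CXCL9 measured by ELISA 24 h after dosing primary human skin fibroblasts. Activity fitted in both directions against DMSO controls. Cytotoxicity was checked in parallel cultures by SRB staining read at 560 nm.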
# [4] = read-out: Matrix Metallopeptidase 1 (MMP1), MMP1 (gene 4312); test: BSK_hDFCGF_MMP1: BioMAP Diversity Plus: hDFCGF Assay for Matrix Metallopeptidase 1 (MMP1) Biomarker Activity (AID 2283064); settings: primary human foreskin fibroblasts; actives raise or lower the signal
# Procedure, shortened: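 Primary human foreskin fibroblasts exposed to chemicals for 24 h; MMP1 measured by ELISA. Cytotoxicity tracked by SRB staining in parallel cultures; bidirectional fit relative to DMSO.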
# [5] = read-out: Vascular cell adhesion molecule 1 (VCAM1), VCAM1 (gene 7412); test: BSK_hDFCGF_VCAM1: BioMAP Diversity Plus: hDFCGF Assay for Vascular cell adhesion molecule 1 (VCAM1) Biomarker Activity (AID 2283065); settings: primary human foreskin fibroblasts; actives raise or lower the signal;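 on AC50: VCAM-1 protein level quantified by ELISA after 24 h chemical exposure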
# Procedure, shortened: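 Human foreskin fibroblast primary cells dosed with chemical, VCAM-1 measured by ELISA at 24 h. Bidirectional curve fitting relative to DMSO as negative control/baseline.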
# [6] = read-out: Plasminogen activator inhibitor-1 (PAI1), SERPINE1 (gene 5054); test: BSK_hDFCGF_PAI1: BioMAP Diversity Plus: hDFCGF Assay for Plasminogen activator inhibitor-1 (PAI1) Biomarker Activity (AID 2283066); settings: primary human foreskin fibroblasts; actives raise or lower the signal
# Procedure, shortened: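 Human foreskin fibroblasts in the hDFCGF system were dosed with compound for 24 h; PAI-1 was quantified by ELISA. Bidirectional curve fitting used DMSO as negative control and baseline.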
# [7] = read-out: Intercellular Adhesion Molecule 1 (ICAM1), ICAM1 (gene 3383); test: BSK_KF3CT_ICAM1: BioMAP Diversity Plus: KF3CT Assay for Intercellular Adhesion Molecule 1 (ICAM1) Biomarker Activity (AID 2283067); settings: primary human keratinocytes with fibroblasts; actives raise or lower the signal
# Procedure, shortened: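 Human keratinocyte–foreskin fibroblast co-culture was treated for 24 h. Cell-surface ICAM-1 was quantified by ELISA, fitted bidirectionally relative to DMSO. Cytotoxicity was checked in parallel cultures by SRB total-protein staining.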
# [8] = read-out: Interferon-gamma inducible Protein 10 (IP10), CXCL10 (gene 3627); test: BSK_KF3CT_IP10: BioMAP Diversity Plus: KF3CT Assay for Interferon-gamma inducible Protein 10 (IP10) Biomarker Activity (AID 2283068); settings: primary human keratinocytes with fibroblasts; actives raise or lower the signal
# Procedure, shortened: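 KF3CT co-culture (keratinocytes + foreskin fibroblasts), 24 h compound, IP-10 by ELISA; bidirectional fit vs DMSO baseline.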
# [9] = BSK_KF3CT_SRB: Viability Assessment in the BioMAP Diversity Plus: KF3CT Assay (AID 2283069); settings: primary human keratinocytes with fibroblasts;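 further: total protein by sulforhodamine B staining as a cytotoxicity measure; read 24 h after compound addition; fitted for both signal gain and loss against DMSO baseline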
# Procedure, shortened: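 Human keratinocyte and foreskin fibroblast co-culture exposed to chemical for 24 h. Total protein measured in parallel cultures by 0.1% sulforhodamine B staining after 10% TCA fixation, read at 560 nm; bidirectional fit relative to DMSO.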
# [10] = read-out: Interleukin-1 alpha (IL1a), IL1A (gene 3552); test: BSK_KF3CT_IL1a: BioMAP Diversity Plus: KF3CT Assay for Interleukin-1 alpha (IL1a) Biomarker Activity (AID 2283070); settings: primary human keratinocytes with fibroblasts; actives raise or lower the signal
# Procedure, shortened: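 Primary human keratinocyte plus foreskin fibroblast co-culture, dosed and measured at 24 h in 96-well plates. IL-1a level quantified by ELISA; bidirectional fit relative to DMSO.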
# [11] = read-out: TIMP metallopeptidase inhibitor 2 (TIMP2), TIMP2 (gene 7077); test: BSK_KF3CT_TIMP2: BioMAP Diversity Plus: KF3CT Assay for TIMP metallopeptidase inhibitor 2 (TIMP2) Biomarker Activity (AID 2283071); settings: primary human keratinocytes with fibroblasts; actives raise or lower the signal
# Procedure, shortened: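 Human primary keratinocyte/foreskin fibroblast co-culture dosed with chemical and sampled at 24 h. TIMP-2 levels quantified by ELISA; bidirectional fitting against DMSO negative control as baseline.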
# [12] = read-out: Transforming growth factor beta 1 (TGFb1), TGFB1 (gene 7040); test: BSK_KF3CT_TGFb1: BioMAP Diversity Plus: KF3CT Assay for Transforming growth factor beta 1 (TGFb1) Biomarker Activity (AID 2283072); settings: primary human keratinocytes with fibroblasts; actives raise or lower the signal
# Procedure, shortened: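 Human keratinocyte plus foreskin fibroblast primary co-culture, dosed with chemical for 24 h. TGF-b1 quantified by ELISA. Activity fitted bidirectionally against DMSO negative control as baseline.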
# [13] = read-out: C-C motif chemokine 2 (Homo sapiens) (UniProt P13500); test: BSK_KF3CT_MCP1: BioMAP Diversity Plus: KF3CT Assay for Monocyte Chemoattractant Protein 1 (MCP1/CCL2) Biomarker Activity (AID 2283073); settings: primary human keratinocytes with fibroblasts; actives raise or lower the signal
# Procedure, shortened: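 Human keratinocyte–foreskin fibroblast co-culture; MCP-1 measured by ELISA 24 h after dosing. Bidirectional fit vs DMSO; cytotoxicity tracked by SRB total protein in parallel cultures.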
# [14] = read-out: Matrix Metallopeptidase 9 (MMP9), MMP9 (gene 4318); test: BSK_KF3CT_MMP9: BioMAP Diversity Plus: KF3CT Assay for Matrix Metallopeptidase 9 (MMP9) Biomarker Activity (AID 2283074); settings: primary human keratinocytes with fibroblasts; actives raise or lower the signal;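 on AC50: MMP9 protein level quantified by ELISA in the co-culture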
# Procedure, shortened: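 Human keratinocyte and foreskin fibroblast co-culture exposed to chemicals for 24 h; MMP9 biomarker measured by ELISA, bidirectional fitting relative to DMSO; cytotoxicity tracked by SRB total protein staining in parallel cultures.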
# [15] = read-out: urokinase plasminogen activator (uPA), PLAU (gene 5328); test: BSK_KF3CT_uPA: BioMAP Diversity Plus: KF3CT Assay for urokinase plasminogen activator (uPA) Biomarker Activity (AID 2283075); settings: primary human keratinocytes with fibroblasts; actives raise or lower the signal
# Procedure, shortened: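 Primary human keratinocyte/foreskin fibroblast co-culture exposed to chemical; uPA measured by ELISA at 24 h. Bidirectional fit versus DMSO, with parallel SRB total-protein staining for cytotoxicity.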
# CD40, CD40 (gene 958) = test: BSK_LPS_CD40: BioMAP Diversity Plus: LPS Assay for CD40 Biomarker Activity (AID 2283076); settings: primary human HUVEC with PBMC; actives raise or lower the signal
# Procedure, shortened: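 HUVEC plus PBMC co-culture stimulated with LPS; CD40 quantified by ELISA 24 h after compound dosing. Fitting was bidirectional relative to DMSO. SRB staining of parallel cultures flagged overt cytotoxicity.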
# [16] = read-out: E-selectin (Homo sapiens) (UniProt P16581); test: BSK_LPS_Eselectin: BioMAP Diversity Plus: LPS Assay for Eselectin Biomarker Activity (AID 2283077); settings: primary human HUVEC with PBMC; actives raise or lower the signal
# Procedure, shortened: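 Human umbilical vein endothelial cells co-cultured with PBMC under LPS stimulation; cell-surface E-selectin measured by ELISA 24 h after dosing. Change in either direction versus DMSO, with SRB total-protein staining in parallel cultures for cytotoxicity.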
# [17] = read-out: Interleukin-8 (IL8), CXCL8 (gene 3576); test: BSK_LPS_IL8: BioMAP Diversity Plus: LPS Assay for Interleukin-8 (IL8) Biomarker Activity (AID 2283078); settings: primary human HUVEC with PBMC; actives raise or lower the signal
# Procedure, shortened: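 Human umbilical vein endothelial cells co-cultured with PBMC, LPS-stimulated, exposed to compound for 24 h. IL-8 quantified by ELISA; fitted in both directions against DMSO, with SRB total-protein staining of parallel cultures for cytotoxicity.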
# [18] = BSK_LPS_SRB: Viability Assessment in the BioMAP Diversity Plus: LPS Assay (AID 2283079); settings: primary human HUVEC with PBMC;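 further: total protein by sulforhodamine B absorbance as a cytotoxicity measure; measured one day after compound addition; fitted in both directions against DMSO so loss or gain of signal counts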
# Procedure, shortened: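 Co-culture of human umbilical vein endothelial cells and PBMC, read 24 h after dosing. Total protein by 0.1% SRB staining after 10% TCA fixation, absorbance at 560 nm; bidirectional fit against DMSO.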
# [19] = read-out: Interleukin-1 alpha (IL1a), IL1A (gene 3552); test: BSK_LPS_IL1a: BioMAP Diversity Plus: LPS Assay for Interleukin-1 alpha (IL1a) Biomarker Activity (AID 2283080); settings: primary human HUVEC with PBMC; actives raise or lower the signal
# Procedure, shortened: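 Human umbilical vein endothelial cells co-cultured with PBMC and stimulated with LPS; IL-1a measured by ELISA 24 h after dosing. Bidirectional fitting against DMSO; cytotoxicity checked by SRB staining in parallel cultures.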
# Sequence of E-selectin (Homo sapiens) (P16581 whole entry, looked up): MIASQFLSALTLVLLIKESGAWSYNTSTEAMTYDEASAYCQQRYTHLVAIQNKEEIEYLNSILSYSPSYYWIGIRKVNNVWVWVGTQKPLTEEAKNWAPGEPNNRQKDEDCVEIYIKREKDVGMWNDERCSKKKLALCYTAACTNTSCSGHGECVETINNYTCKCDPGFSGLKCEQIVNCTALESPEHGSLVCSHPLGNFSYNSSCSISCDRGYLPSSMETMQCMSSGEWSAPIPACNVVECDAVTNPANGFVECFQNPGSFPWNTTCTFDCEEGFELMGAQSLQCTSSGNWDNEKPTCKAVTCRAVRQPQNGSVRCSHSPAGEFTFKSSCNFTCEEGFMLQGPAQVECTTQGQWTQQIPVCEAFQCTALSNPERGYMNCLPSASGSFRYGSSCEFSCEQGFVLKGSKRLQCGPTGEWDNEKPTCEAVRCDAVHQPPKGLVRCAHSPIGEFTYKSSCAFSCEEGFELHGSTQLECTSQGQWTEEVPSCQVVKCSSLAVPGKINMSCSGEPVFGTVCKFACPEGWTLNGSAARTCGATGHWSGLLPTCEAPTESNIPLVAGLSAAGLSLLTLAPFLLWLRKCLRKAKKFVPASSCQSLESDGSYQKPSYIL
compound,measurement,setting,value
COP(N)(=O)SC (stereo unspecified),outcome,[1],inactive
same,outcome,[2],inactive
same,outcome,[3],inactive
same,outcome,[4],inactive
same,outcome,[5],inactive
same,outcome,[6],inactive
same,outcome,[7],inactive
same,outcome,[8],inactive
same,outcome,[9],inactive
same,outcome,[10],inactive
same,outcome,[11],inactive
same,outcome,[12],inactive
same,outcome,[13],inactive
same,outcome,[14],inactive
same,outcome,[15],inactive
same,outcome,"CD40, CD40 (gene 958)",inactive
same,outcome,[16],inactive
same,outcome,[17],inactive
same,outcome,[18],inactive
same,outcome,[19],inactive
CC1=C(C(=O)Nc2ccccc2)SCCO1,outcome,[1],inactive
same,outcome,[2],inactive
same,outcome,[3],inactive
same,outcome,[4],inactive
same,outcome,[5],inactive
same,outcome,[6],inactive
same,outcome,[7],inactive
same,outcome,[8],inactive
same,outcome,[9],inactive
same,outcome,[10],inactive
same,outcome,[11],inactive
same,outcome,[12],inactive
same,outcome,[13],inactive
same,outcome,[14],inactive
same,outcome,[15],inactive
same,outcome,"CD40, CD40 (gene 958)",inactive
same,outcome,[16],inactive
same,outcome,[17],inactive
same,outcome,[18],inactive
same,outcome,[19],inactive
CCCCNC(=O)OCC#CI,AC50,[2],7.08 µM (active) and 26 µM (active)
same,AC50,[3],5.27 µM (active) and 3.85 µM (active)
same,AC50,[4],8.48 µM (active) and 7.13 µM (active)
same,AC50,[5],3.08 µM (active) and 10.7 µM (active)
same,AC50,[6],7.77 µM (active) and 7.46 µM (active)
same,AC50,[7],35.1 µM (active) and 15.5 µM (active)
same,AC50,[8],33.2 µM (active) and 11.9 µM (active)
same,AC50,[9],29.3 µM (active) and 18 µM (active)
same,AC50,[10],30.1 µM (active) and 20 µM (active)
same,AC50,[11],32.5 µM (active) and 20.4 µM (active)
same,AC50,[12],30.1 µM (active) and 14.9 µM (active)
same,AC50,[13],32.8 µM (active) and 20 µM (active)
same,AC50,[14],29.4 µM (active) and 13.7 µM (active)
same,AC50,[15],29.6 µM (active) and 15.1 µM (active)
same,AC50,"CD40, CD40 (gene 958)",13.6 µM (active) and 9.3 µM (active)
same,AC50,[16],31.3 µM (active) and 29.8 µM (active)
same,AC50,[17],19 µM (active) and 16.3 µM (active)
same,AC50,[18],26.7 µM (active)
same,AC50,[19],23.2 µM (active) and 13 µM (active)
COC(=O)c1ccccc1C(=O)OC,outcome,[2],inactive
same,outcome,[3],inactive
same,outcome,[4],inactive
same,outcome,[5],inactive
same,outcome,[6],inactive
same,outcome,[7],inactive
same,outcome,[8],inactive
same,outcome,[9],inactive
same,outcome,[10],inactive
same,outcome,[11],inactive
same,outcome,[12],inactive
same,outcome,[13],inactive
same,outcome,[14],inactive
same,outcome,[15],inactive
same,outcome,"CD40, CD40 (gene 958)",inactive
same,outcome,[16],inactive
same,outcome,[17],inactive
same,outcome,[18],inactive
same,outcome,[19],inactive
CC(C)Oc1cc(-n2nc(C(C)(C)C)oc2=O)c(Cl)cc1Cl,outcome,[2],inactive
same,outcome,[3],inactive
same,AC50,[4],5.65 µM (active)
same,AC50,[5],32 µM (active)
same,AC50,[6],24.4 µM (active)
same,outcome,[7],inactive
same,AC50,[8],14.9 µM (active)
same,outcome,[9],inactive
same,AC50,[10],13.9 µM (active)
same,outcome,[11],inactive
same,outcome,[12],inactive
same,outcome,[13],inactive
same,AC50,[14],28.8 µM (active)
same,outcome,[15],inactive
same,AC50,"CD40, CD40 (gene 958)",14.8 µM (active)
same,AC50,[16],31.3 µM (active)
same,AC50,[17],31.5 µM (active)
same,AC50,[18],29.3 µM (active)
same,AC50,[19],32.7 µM (active)
N#CC(CCc1ccc(Cl)cc1)(Cn1cncn1)c1ccccc1 (stereo unspecified),outcome,[2],inactive
same,outcome,[3],inactive
same,outcome,[4],inactive
same,outcome,[5],inactive
same,outcome,[6],inactive
same,outcome,[7],inactive
same,outcome,[8],inactive
same,outcome,[9],inactive
same,outcome,[10],inactive
same,outcome,[11],inactive
same,outcome,[12],inactive
same,outcome,[13],inactive
same,outcome,[14],inactive
same,outcome,[15],inactive
same,outcome,"CD40, CD40 (gene 958)",inactive
same,outcome,[16],inactive
same,outcome,[17],inactive
same,outcome,[18],inactive
same,outcome,[19],inactive
